# D1 agonist = human D1 receptor agonism; P21728; HEK293 T-REx D1 cells, calcium flux, agonist mode; activation, % at 2 µM; 360,000 compounds, 1% hits; in the data active = activation above about 30%; also: 0% is about no effect
# Target sequence (P21728 whole entry, looked up): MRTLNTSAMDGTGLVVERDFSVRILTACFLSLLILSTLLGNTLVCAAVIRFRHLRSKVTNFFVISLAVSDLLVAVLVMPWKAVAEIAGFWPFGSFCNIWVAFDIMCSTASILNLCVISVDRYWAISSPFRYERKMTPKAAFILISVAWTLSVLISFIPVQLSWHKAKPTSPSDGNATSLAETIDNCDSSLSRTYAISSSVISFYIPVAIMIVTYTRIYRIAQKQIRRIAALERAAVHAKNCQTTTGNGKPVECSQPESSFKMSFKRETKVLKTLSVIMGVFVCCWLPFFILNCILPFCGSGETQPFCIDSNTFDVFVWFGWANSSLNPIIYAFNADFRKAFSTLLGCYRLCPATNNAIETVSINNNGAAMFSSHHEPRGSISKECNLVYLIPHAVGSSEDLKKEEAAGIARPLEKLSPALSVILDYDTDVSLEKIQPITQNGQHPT
#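 Agonism was scored from calcium flux recorded over 180 s (1 read/s) after pintool compound addition, following a 10-cycle baseline. Cells were inducible force-coupled HEK293 TREx D1, plated overnight at 30 C and loaded with no-wash calcium dye.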
# D1 PAM = human D1 dopamine receptor positive modulation; potentiation, % at 10 µM; P21728; HEK293 TREx D1 cells, calcium flux, dopamine EC20 potentiation; 360,000 compounds, 0.036% hits; AID 504651; in the data active = potentiation above about 30%; also: 0% is about no effect
# D1 antagonist = human D1 dopamine receptor antagonism; HEK293 TREx D1 cells, calcium flux, dopamine EC80; stronger effect = lower value; P21728; activity change, negative = inhibition, % at 10 µM; 360,000 compounds, 3.2% hits; AID 504652; in the data active = activity change below about -30%; also: % is scaled to controls: 0 for no effect and ±100 for the full control effect
#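 Tetracycline-induced HEK293 T-REx cells with force-coupled D1 receptor were loaded with a no-wash calcium dye. Compound was added after a 10 s baseline and read kinetically for 180 s; EC80 dopamine was then added and calcium flux followed another 180 s.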
# D3 antag = antagonists of human D3 dopamine receptor; D3R cells, DiscoveRx beta-arrestin luminescence, antagonist mode; stronger effect = lower value; 360,000 compounds, 2.5% hits; max response, negative = inhibition, %; in the data active = max response below about -50%; inconclusive = no clear call, values can overlap the other calls; also: % is scaled to controls: 0 for no effect and ±100 for the full control effect
#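 Cells plated overnight at 1500 cells/well, then exposed to library compounds with dopamine controls for 90 minutes at 37 degrees C. DiscoveRx reagent added for 30–60 minutes at room temperature; luminescence read, quantitative HTS format.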
# DRD3 agonist = activates the human D3 dopamine receptor; 410,000 compounds, 0.58% hits; P35462; AID 652048; max activation, %; D3R DiscoveRx beta-arrestin cells, luminescence, 90 min; in the data active = max activation above about 30%; also: 0% is about no effect
#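 Agonist mode: compounds and dopamine controls were applied to plated cells for 90 min at 37 degrees C after an overnight attachment at 1500 cells/well. Luminescent read-out followed 30 - 60 minutes at room temperature with DiscoveRx detection reagent.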
# * = called active by the depositor; ? = inconclusive; · = no result given; ! = repeats disagree. Rows were chosen to be rich in hits. Some 6% of all compounds tested hit in one or more screens of this group.
SMILES,D1 agonist,D1 PAM,D1 antagonist,D3 antag,DRD3 agonist
C=Cc1ccc(Cn2c(C)c(C(=O)NCc3ccccc3C(F)(F)F)sc2=O)cc1,·,·,·,21,3
COc1ccc2c(c1)c1nnc(SCC(=O)N3CCCCC3C)nc1n2C (stereo not drawn),1,-7,3,13,-2
O=C(NCCN1CCCCC1)Nc1ccc(Br)cc1,7,-1,-60*,-54*,-13
O=[N+]([O-])c1cc(CN2CCN(c3cccc(C(F)(F)F)c3)CC2)c2cccnc2c1O,1,-3,-16,-106*,-27
Cc1cc(N2CCOCC2)nc(NCc2ccccc2)n1,45*,-6,-63*,23,-4
COc1ccc(NC(=O)CSc2nc(-c3cccc(C)c3)[nH]c2-c2ccccc2)cc1OC,1,-1,-3,·,-4
c1ccc(N2CCN(Cc3nnc(-c4ccc5c(c4)OCO5)o3)CC2)cc1,5,1,-16,·,37*
COc1cccc(C(=O)NCC(c2ccc(N(C)C)cc2)N2CCc3ccccc32)c1OC (stereo not drawn),0,1,-1,·,4
Cc1ccc(NS(=O)(=O)c2ccc(C(=O)NCc3ccccn3)cc2)cc1,40*,-8,-30,-3,2
Cc1ccc(N(C)C(=O)C2CCN(S(=O)(=O)c3ccc4c(c3)oc(=O)n4C)CC2)cc1,-1,7,-14,0,0
CCn1c(=S)sc2c(=O)n(CC(=O)Nc3ccccc3C(F)(F)F)c(C)nc21,2,-8,5,-7,32*
CC1=NN(c2nc(-c3ccc(C)cc3)cs2)C(=O)C1N=Nc1ccccc1O (stereo not drawn),10,-4,0,-64*,-13
Cc1ccccc1-n1c(SCC(=O)NCC2CCCO2)nc2c([nH]c3ccccc32)c1=O (stereo not drawn),0,-7,-2,-82*,-23
O=[N+]([O-])c1ccc(-c2nc(Nc3cccc(O)c3)c3ccccc3n2)cc1,5,-9,-33*,22,-1
CCn1cnc2sc(-c3ccccc3)cc2c1=O,2,0,-9,1,2
Cc1nc2ccc(S(=O)(=O)N(C)CC(=O)Nc3ccc(Br)c(C)c3)cc2s1,9,1,-40*,·,13
O=c1[nH]c2ccc(Cl)cc2c(-c2ccccc2)c1CN1CCOCC1,6,-3,27,-58*,-18
COC(=O)c1cc(Br)ccc1NC(=O)Nc1ccc(C)cc1,·,·,·,-80*,-6
COc1cccc(CNC(=O)c2ccc(CS(=O)Cc3ccc(Cl)cc3)o2)c1 (stereo not drawn),2,-5,-12,·,-12
COc1ccc(CN2C[C@@H](CO)O[C@@H](n3cnc4c(N5CCOCC5)ncnc43)C2)cc1,·,·,·,0,-10
CNCc1cc(Br)c(OCC(=O)Nc2ccccc2OC)c(OC)c1,14,-4,3,-11,-8
Cc1oc2ncn(C)c(=O)c2c1C(=O)NCc1ccccc1,2,1,-1,·,4
CCOc1ccc(NC(=O)c2cccc(N3CCCS3(=O)=O)c2)cc1,2,-3,4,·,1
N#C/C(=C/c1cccc(O)c1)C(=O)NCc1ccc(Cl)cc1,7,-9,-8,-22,-4
O=C(Nc1cc(Sc2ccccn2)cc([N+](=O)[O-])c1)c1ccc(Cl)cc1,4,-5,-5,3,4
SMILES,D1 agonist,D1 PAM,D1 antagonist,D3 antag,DRD3 agonist
CCOC(=O)C1(CCOc2ccccc2)CCN(Cc2ccc(OC)c(O)c2)CC1,27,0,-71*,-14,-17
O=S(=O)(Nc1ccon1)c1ccc(F)c(F)c1,5,-6,-2,-81*,-6
CC(C)OC(=O)Nc1ccc2nc(-c3cscn3)[nH]c2c1,·,·,·,·,3
CCN1CCN(c2nc(-c3ccccc3)c3ccccc3n2)CC1,5,·,18,-82*,-24
CC1=C(C(=O)N2CCOCC2)CC(CC(=O)NCCc2ccccn2)C(=O)N1CCCN1CCCC1=O (stereo not drawn),·,·,·,?,-7
CCN1C(=O)/C(=C\N2CCCc3ccccc32)SC1=S,2,-7,-17,-10,-11
O=C(Nc1nc(-c2ccc(Br)cc2)ns1)c1ccccc1F,3,-2,-6,·,-16
NC(=O)c1ccccc1,2,-10,-99*,0,3
COc1ccc(-c2cn3nc(N4CCCC(C(=O)NCc5ccc(Cl)cc5)C4)sc3n2)cc1 (stereo not drawn),2,-2,-1,·,-12
OC(COc1ccccc1Cl)CN1CCN(CC(O)COc2ccccc2Cl)CC1 (stereo not drawn),99*,-6,-82*,?,-1
CCCCCc1cc(=O)oc2c(C(CCN3CCCC(C)C3)c3cc(OC)c(OC)c(OC)c3)c(OC)cc(OC)c12 (stereo not drawn),22,-10,-47*,?,-61
Cc1ccc(C)c(N2CCN(C(=O)CSCc3ccccc3Cl)CC2)c1,4,-1,-2,·,4
CCC(=O)c1ccc(OC(=O)c2ccc(Br)o2)cc1,·,·,·,-14,2
CN(C)CCO[C@@H](c1ccc(Cl)cc1)c1ccccn1,3,-1,-6,?,-9
Cc1ccccc1COC(=O)CCCC1=NS(=O)(=O)c2ccccc2N1,31*,-3,-1,-8,3
COC(=O)[C@]12CCCCC=C1N(Cc1ccco1)C(=O)[C@H](CC(=O)NCc1ccc(C)o1)C2,·,·,·,-16,-6
COc1cccc(-c2nc3c(C#N)c[nH]n3c2NC2CCCCC2)c1OC,1,1,0,·,-4
CCN1CCN(c2c(/C=C3\SC(=S)N(Cc4ccco4)C3=O)c(C)c(C#N)c(=O)n2C)CC1,235*,-6,-4,-20,-4
Cc1ccc(-n2cccn2)c(CN2CCCC(C(=O)c3ccc4c(c3)OCO4)C2)c1 (stereo not drawn),3,-5,-1,-63*,-32
S=C(NCCc1ccccc1)NC1CCC(NC(=S)NCCc2ccccc2)CC1 (stereo not drawn),5,7,7,-6,4
N#Cc1ccc(COC(=O)C2CCC(=O)N2)cc1 (stereo not drawn),0,-2,-9,-52*,-10
CCOc1cc(/C=C2\SC(=S)N(C(C(=O)O)c3ccccc3)C2=O)ccc1O (stereo not drawn),172*,1,4,?,-4
Cc1ccccc1NC(=O)/C=C/c1cccs1,1,-4,3,-1,-5
COc1ccc(NC(=S)N(CCCN2CCOCC2)C(C)c2cc3cccc(OC)c3o2)cc1 (stereo not drawn),2,-9,17,-13,-7
O=C1C(Cc2ccccc2)Nc2ncnc(N3CCCCC3)c2N1Cc1ccc(Cl)cc1 (stereo not drawn),0,6,13,-65*,-45
COc1ccccc1N1CCN(S(=O)(=O)c2c(C)nc3sccn3c2=O)CC1,-1,-2,-3,·,3
CCOc1cc(CN2CCN(c3ccc(C(C)=O)cc3)CC2)ccc1OC,·,·,·,-24,-9
COc1ccc(OCCN2CCC(C(=O)NC(c3ccc(Cl)cc3)c3cnccn3)CC2)cc1 (stereo not drawn),·,·,·,?,-13

# Source: PubChem (National Center for Advancing Translational Sciences (NCATS))
